# Laboratory results: PubChem BioAssay (NCATS)
# Where “and” joins values, the source holds several entries; their conditions need not be identical. Identical values can stand only once. Inconclusive results are not listed. A structure can be active in one record and inactive in another. Calls of active or inactive are those of the source. Calls follow the shape of the dose curve; as a rule, active = well fitted curve in the direction sought with a large enough effect; inconclusive = small, poorly fitted or top-dose-only effect, or another doubt; inactive = no such curve, though single readings can be large; an effect the other way counts as inactive or inconclusive.
# Assay: Primary qHTS for inhibitors of nuclear receptor binding SET domain protein 2 (NSD2) in an isogenic RCH-ACV NSD2 p.E1099K mutant (9B) (AID 1645876)
# Settings: RCH-ACV NSD2 E1099K (9B) viability, CellTiter-Glo, 72 h; series mostly up to 44.9 µM; activity change, negative = viability loss: at the top concentration
# % is scaled to controls: 0 for no effect and ±100 for the full control effect; potency is read from the fitted curve at half-maximal effect.
# Also: nearly all actives have a fitted effect of over 70% in size.
SMILES,"activity change, negative = viability loss",Potency
Cc1ccc(OC[C@H](O)[C@H](C)NC(C)C)c2c1CCC2,-20.2% (inactive),–
C=C[C@H](/C=C\c1ccc(O)cc1)c1ccc(O)cc1,–,16.3 µM (active)
CC(=O)OC1CC(C)C2(CCC3(CC(=O)OC3O)O2)C2(C)CCCC(C)(C)C12 (stereo not given),-11.5% [at 17.3 µM] (inactive),–
CC(=O)OC1CC(C)(C(=O)O)CC2C3=CC(=O)C4C5(C)CCC(OC6OC(C(=O)O)C(O)C(O)C6OC6OC(C(=O)O)C(O)C(O)C6O)C(C)(C)C5CCC4(C)C3(C)CCC12C (stereo not given),-3.77% [at 9.23 µM] (inactive),–
C/C=C(/C)C(=O)OC1CC(C)(C)CC2C3=CCC4C5(C)CCC(O[C@@H]6O[C@H](C(=O)O)[C@@H](O)[C@H](O)[C@H]6O[C@@H]6O[C@H](CO)[C@H](O)[C@H](O[C@@H]7OC[C@H](O)[C@H](O)[C@H]7O[C@@H]7O[C@H](CO)[C@@H](O)[C@H](O)[C@H]7O)[C@H]6O)C(C)(C)C5CCC4(C)C3(C)C(O)C(O)C12CO (stereo not given in full),–,2.18 µM (active)
CN(C)C(=O)COC(=O)c1cc(-c2ccc(C3CCNCC3)cc2)c2ccc(-c3ccc(C(F)(F)F)cc3)cc2c1,–,4.59 µM (active)
CC1=CC2/C=C(\C)CCC(O)C(=O)C(O)CC(=O)C23C(=O)NC(CC(C)C)C3C1C (stereo not given),–,11.2 µM (active)

# Assay: Primary qHTS for inhibitors of nuclear receptor binding SET domain protein 2 (NSD2) in an RCH-ACV wild type WT cells (2C) (AID 1645877)
# Settings: RCH-ACV (leukaemia line) NSD2 WT (2C) viability, CellTiter-Glo, 72 h; series mostly up to 44.9 µM; activity change, negative = cell killing: at the top concentration
SMILES,Potency,"activity change, negative = cell killing"
COc1ccc([C@H]2OC[C@H]3O[C@@H](O[C@H]4[C@@H]2NC[C@@H]4O)[C@H](O)[C@H]3O)cc1,1.27 µM (active),–
COC(=O)C[C@H]1[C@]2(C)C3=C(C)[C@H](c4ccoc4)C[C@H]3O[C@@H]2[C@H](O)C2[C@](C)(C(=O)OC)C=CC(=O)[C@@]21C (stereo not given in full),–,-21.3% [at 17.3 µM] (inactive)
CN(C)CCn1cc(-c2ccc(F)cc2)c(-n2cccc2)n1,–,-14.3% (inactive)
Cc1nc(-c2cn3c(n2)-c2ccc(-c4cnn(C(C)(C)C(N)=O)c4)cc2OCC3)n(C(C)C)n1,5.8 nM (active) and 33.2 nM (active),–
CC(C)C(C)C(O)C1CC23CC(=O)C4(O)C(=C2CCC3C1C)C=CC1(O)CC(O)CCC14C (stereo not given),–,-21% [at 17.3 µM] (inactive)
CS(=O)(=O)c1ccc(Oc2cc(F)cc(C#N)c2)c2c1[C@H](O)C(F)(F)C2,–,2.13% (inactive)
C[C@@H]1COCCN1c1cc(=O)n2c(n1)N(Cc1cncc(Cl)c1)[C@H](C(F)(F)F)CC2,6.51 µM (active) and inactive,–
C=C[C@]1(C)C[C@H](O)[C@H]2C(=C)C(=O)O[C@@H]2[C@H]1C(=C)CO,14.5 µM (active),–
CO[C@H]1[C@@H](O)[C@H](O[C@H]2CC[C@@]3(C)C(CCC4C3CC[C@]35COC6(COC(=O)C6)C3CCC45O)C2)O[C@@H](C)[C@@H]1OC1OC(CO)C(OC2OC(CO)C(O)C(O)C2O)C(O)C1O (stereo not given in full),3.88 µM (active),–
C[C@H]1CC[C@@]2(OC1)O[C@H]1CC3C4CC[C@H]5C[C@@H](O)CC[C@]5(C)C4=CC(=O)[C@]3(C)[C@H]1[C@@H]2C (stereo not given in full),–,-25.4% [at 17.3 µM] (inactive)
CC(=O)NC(C(=O)O[C@H]1CCC(C)(C)[C@@H]2CC=C3C(=O)OCC3(O)[C@@]12C)C(C)C (stereo not given in full),12.7 µM (active),–
O=C1c2ccc(Nc3ccc(F)cc3F)cc2CCc2ccc(OCC(O)CO)cc21 (stereo not given),18.3 µM (active),–
COc1cc(C(C)=O)c(OC)c2c1OC(C)(C)C=C2,–,-3.87% (inactive)
COc1cc(O)c2c(c1)C1OC1C[C@H](O)[C@H](O)C(=O)/C=C\C[C@H](C)OC2=O (stereo not given in full),2.05 µM (active),–
CC(=O)OC1CC(C)C2(CCC3(CC(=O)OC3O)O2)C2(C)CCCC(C)(C)C12 (stereo not given),–,-14.7% [at 17.3 µM] (inactive)
CC(=O)OC1CC(C)(C(=O)O)CC2C3=CC(=O)C4C5(C)CCC(OC6OC(C(=O)O)C(O)C(O)C6OC6OC(C(=O)O)C(O)C(O)C6O)C(C)(C)C5CCC4(C)C3(C)CCC12C (stereo not given),–,-8.59% [at 9.23 µM] (inactive)
CN(C)C(=O)COC(=O)c1cc(-c2ccc(C3CCNCC3)cc2)c2ccc(-c3ccc(C(F)(F)F)cc3)cc2c1,4.59 µM (active),–
CC1=CC2/C=C(\C)CCC(O)C(=O)C(O)CC(=O)C23C(=O)NC(CC(C)C)C3C1C (stereo not given),6.32 µM (active),–
